Screens: PubChem, several laboratories
An excerpt weighted towards active compounds, which were near 2.6% of everything screened.
ABHD5 PLIN5 PPI – ABHD5-PLIN5 protein interaction inhibition; Q00G26+Q8WTS1; Split G. princeps luciferase complementation, luminescence, 4 h; inhibition, % at 4 µM; 360,000 compounds, 0.78% hits; AID 602281;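 active = inhibition above the mean inhibition across every tested compound plus 3 SD, cut at about 22% in these data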;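 also: 0% = DMSO only wells and the 100% control is not disclosed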
Granule exo inh – lytic granule exocytosis inhibition. 360,000 compounds, 0.66% hits. AID 651702. inhibition, % at 10 µM. TALL-104 LAMP-1 surface exposure, flow cytometry; cells stimulated with thapsigargin and PMA;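 active = inhibition above about 55%, limit read from the data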
PRMT1 FP inh – inhibitors of human PRMT1; Q99873; recombinant PRMT1, activity-based probe fluorescence polarization; inhibition, % at 2.79 µM; 370,000 compounds, 1.3% hits;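 active = inhibition above about 21% made by adding two undisclosed values, limit read from the data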
TLR4 MyD88 comp – blocks binding of human TLR4 to MyD88; HeLa CL3-4 TLR4/MyD88 BLA complementation, FRET ratio; 200,000 compounds, 0.18% hits; inhibition, % at 8.4 µM; in the data active = inhibition above about 25%;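 also: 0% = vehicle and 100% = reference inhibitor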
NOD2-RIPK2 inh – blocks binding of human NOD2 to RIPK2. O43353. CHO BLA complementation NOD2-RIPK2, CCF4 ratio. inhibition, % at 4.98 µM. 360,000 compounds, 0.38% hits. AID 624267; in the data active = inhibition above about 21%;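 also: 0% = vehicle only and 100% = reference blocker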
TLR9-MyD88 inh – TLR9-MyD88 interaction inhibition; Q9NR96+Q99836; CHO BLA complementation TLR9-MyD88, CCF4 FRET ratio; inhibition, % at 4.98 µM; 340,000 compounds, 0.21% hits; AID 504734;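 active = inhibition above the mean over all tested compounds plus 3 SD, cut at about 21% in these data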;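 also: 0% = DMSO only wells and 100% = clavulanate BLA inhibitor control wells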
ABHD5 PLIN5 conf – ABHD5-PLIN5 interaction inhibition, confirmed. inhibition, % at 4 µM. biochemical ABHD5-PLIN5 interaction, luminescence. 2,200 compounds, 67% hits. shares compounds with ABHD5 PLIN5 PPI. AID 651612; in the data active = inhibition above about 23%;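 also: 0% = DMSO vehicle wells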
HNF4 counter – counter-screen for ABHD5-PLIN5 inhibitors: HNF4 split-luciferase; HNF4 dimerization, luminescence, biochemical; shares compounds with ABHD5 PLIN5 PPI; 2,200 compounds, 77% hits; inhibition, % at 4 µM;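 active = mean inhibition across replicate wells exceeding the computed hit threshold, cut at about 13% in these data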;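 also: light from luciferase halves that rejoin when HNF4 fusion proteins dimerize; 0% = DMSO only wells and the 100% control is not given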
Target sequence (P41235 whole entry, looked up, the tested form may be a part): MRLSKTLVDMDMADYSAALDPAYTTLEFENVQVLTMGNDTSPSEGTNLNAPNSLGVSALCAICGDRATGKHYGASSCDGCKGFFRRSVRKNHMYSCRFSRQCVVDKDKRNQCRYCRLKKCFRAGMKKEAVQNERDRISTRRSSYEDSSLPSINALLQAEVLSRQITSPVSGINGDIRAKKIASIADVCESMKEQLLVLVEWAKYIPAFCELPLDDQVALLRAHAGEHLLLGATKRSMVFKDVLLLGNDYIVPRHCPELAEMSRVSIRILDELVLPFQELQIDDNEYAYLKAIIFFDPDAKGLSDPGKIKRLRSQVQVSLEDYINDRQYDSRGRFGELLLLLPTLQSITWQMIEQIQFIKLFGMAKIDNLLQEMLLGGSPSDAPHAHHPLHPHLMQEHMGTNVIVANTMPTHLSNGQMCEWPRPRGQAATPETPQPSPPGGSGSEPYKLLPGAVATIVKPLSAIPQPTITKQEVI
PRMT1 confirm – PRMT1 (human) inhibition, FP confirmation | shares compounds with PRMT1 FP inh | recombinant His-PRMT1, activity-based probe fluorescence polarization | inhibition, % at 2.79 µM | 3,300 compounds, 42% hits;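 active = mean inhibition across replicates above the hit cutoff derived for the earlier primary screen, cut at about 22% in these data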
* hit, by the source's call.

For CC(C)c1ccc(C2CC(=O)c3cnc(N4CCc5ccccc5C4)nc3C2)cc1 (stereo not given) the results were ABHD5 PLIN5 PPI 9.2, Granule exo inh 0.8, PRMT1 FP inh -2.0, TLR4 MyD88 comp -1.1, NOD2-RIPK2 inh -2.2 and TLR9-MyD88 inh -4.9.
For Nn1cc(-c2ccccc2)nc1SCC(=O)Nc1cccc(S(N)(=O)=O)c1 the results were ABHD5 PLIN5 PPI 0.1, Granule exo inh -1.4, PRMT1 FP inh 3.1, NOD2-RIPK2 inh -0.8 and TLR9-MyD88 inh 1.2.
`CCOC(=O)N1CCN(C(=O)c2cc3sccc3n2C)CC1` gave ABHD5 PLIN5 PPI -0.5, Granule exo inh -0.6, PRMT1 FP inh 4.1, TLR4 MyD88 comp -15.2, NOD2-RIPK2 inh -2.6 and TLR9-MyD88 inh -7.8.
For COCCCn1cnn2c(=O)c3ccccc3nc2c1=O the results were PRMT1 FP inh -3.1.
CC(=O)Oc1ccc(N2C(=O)C3C4C=CC(CO)(O4)C3C2=O)cc1 (stereo not given) was read as ABHD5 PLIN5 PPI 26.3*, Granule exo inh 45.3, PRMT1 FP inh 84.7*, TLR4 MyD88 comp 1.1, NOD2-RIPK2 inh 9.1, TLR9-MyD88 inh 11.4, ABHD5 PLIN5 conf 13.7, HNF4 counter 67.0* and PRMT1 confirm 79.3*.
O=C(N/N=C/c1ccc(N2CCCCC2)o1)c1ccccc1[N+](=O)[O-] was read as ABHD5 PLIN5 PPI 25.9*, Granule exo inh 11.4, PRMT1 FP inh 31.4*, TLR4 MyD88 comp 15.3, NOD2-RIPK2 inh 5.0, TLR9-MyD88 inh 2.7, ABHD5 PLIN5 conf 38.2*, HNF4 counter 66.5* and PRMT1 confirm 5.3.
Screening COC(=O)[C@]12C[C@H](CC(=O)N3CCC(c4ccccc4)CC3)C(=O)N(Cc3ccccc3)C1=C[C@H](COCc1ccccc1)O[C@@H]2C returned PRMT1 FP inh -5.5.
Screening O=c1c2ccccc2sn1-c1nccs1 returned ABHD5 PLIN5 PPI 81.0*, Granule exo inh 85.3*, PRMT1 FP inh 96.8*, TLR4 MyD88 comp 1.0, NOD2-RIPK2 inh 17.5, ABHD5 PLIN5 conf 86.5*, HNF4 counter 118.0* and PRMT1 confirm 87.9*.
Screening CCCCC(=O)Nc1ccc(C)c(S(=O)(=O)N2CCCCCC2)c1 returned ABHD5 PLIN5 PPI 5.7, Granule exo inh -4.6, PRMT1 FP inh 4.0, NOD2-RIPK2 inh -4.9 and TLR9-MyD88 inh -6.9.
`Clc1ccc(-c2nnnn2-c2ccc(Cl)cc2)cc1` gave ABHD5 PLIN5 PPI 2.0, Granule exo inh 3.7, PRMT1 FP inh -1.1 and NOD2-RIPK2 inh -7.2.
`Cc1ccc(C)c(S(=O)(=O)N2CCN(Cc3cc4c(cc3O)OCO4)CC2)c1` gave ABHD5 PLIN5 PPI 25.2*, Granule exo inh -2.9, PRMT1 FP inh 45.5*, NOD2-RIPK2 inh -1.8, TLR9-MyD88 inh 8.0, ABHD5 PLIN5 conf 34.8*, HNF4 counter 64.9* and PRMT1 confirm 8.3.
Screening COc1ccc(N2CSC3=C(C#N)C(c4cc(OC)ccc4OC)CC(=O)N3C2)c(OC)c1 (stereo not given) returned ABHD5 PLIN5 PPI -14.3, Granule exo inh 5.3, TLR4 MyD88 comp -9.6, NOD2-RIPK2 inh -8.3 and TLR9-MyD88 inh -3.9.
Screening COCCN1C(=O)[C@H]2C[C@@]13O[C@H](c1ccc(C(F)(F)F)cc1)N=C3C[C@H](c1ccccc1)[C@H]2C returned PRMT1 FP inh -1.0.
Cc1ccc(C(=O)/C=C/C(=O)O)cc1 was read as ABHD5 PLIN5 PPI 93.4*, Granule exo inh 50.2, PRMT1 FP inh 40.2*, TLR4 MyD88 comp 2.2, NOD2-RIPK2 inh -2.9, TLR9-MyD88 inh -9.1, ABHD5 PLIN5 conf 95.3*, HNF4 counter 105.9* and PRMT1 confirm 30.3*.
For CC(C(=O)NCc1ccccc1)n1c(Cc2cc(F)cc(F)c2)nc2ccccc21 (stereo not given) the results were ABHD5 PLIN5 PPI 2.5, Granule exo inh 1.7, PRMT1 FP inh -0.7 and NOD2-RIPK2 inh -3.0.
C#CCNC(=O)C1=C[C@H](c2coc3ccccc3c2=O)C[C@H](OCc2ccc(CO)cc2)O1 was read as ABHD5 PLIN5 PPI 9.0, Granule exo inh -3.5, PRMT1 FP inh 0.5, TLR4 MyD88 comp 8.2, NOD2-RIPK2 inh -1.5 and TLR9-MyD88 inh 6.5.
